A short description of assay [1]: small molecules captured by biotinylated probe aFSTL3 – biochemical, small-molecule microarray, fluorescence 635/667, stem cell growth factor project, primary screen (AID 1064).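 Note: measures binding of the biotinylated anti-FSTL3 antibody to printed compounds.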 The note with it: higher = more signal.
Assay [2] can be described thus: binders from COS7 lysate, DM2A8 probe, primary screen, torsin A project, cell lysate, small-molecule microarray, fluorescence 635/667 (AID 1065). The settings on record: higher = more signal, COS7 lysate expressing mutant human TOR1A.
A short description of assay [3]: small molecules captured by biotinylated probe aFGF2 – biochemical, small-molecule microarray, fluorescence 635/667, stem cell growth factor project, primary screen (AID 1067).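 Note: measures binding of biotinylated aFGF2 protein to printed compounds on slides; z-score merges feature fluorescence and signal-to-noise across triplicate slides.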 The note with it: higher = more signal.
Assay [4] in a line: small molecules captured by biotinylated probe aFGF10 – biochemical, small-molecule microarray, fluorescence 635/667, stem cell growth factor project, primary screen (AID 1071).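 Note: score merges 667 nm spot intensity and signal to noise from triplicate slides.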 The settings on record: higher = more signal.
Assay [5] addresses Neurogenic locus notch homolog protein 2 (Homo sapiens) (UniProt Q04721). Put plainly: small molecules binding Notch2 protein – biochemical, small-molecule microarray, 635 nm fluorescence, stem cell growth factors, primary screen (AID 1073). The settings on record: higher = more signal.
For assay [6], the target named is Pro-neuregulin-1, membrane-bound isoform (Homo sapiens) (UniProt Q02297). Put plainly: small molecules binding neuregulin-1 protein – biochemical, small-molecule microarray, fluorescence 635/667, psychiatric disease protein project, primary screen (AID 1075).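 Note: score combines 667 nm spot fluorescence with signal to noise.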 The settings on record: NRG1 binding, 635 nm fluorescence, higher = more signal.
Assay [7] has as its system Neuregulin-1 EGF-like domain. Put plainly: small molecules binding NRG1 EGF domain – biochemical, small-molecule microarray, 635 nm fluorescence, primary screen (AID 1081).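 Note: binding of the protein to compounds printed on small-molecule microarray slides.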 The settings on record: higher = more signal.
Assay [8] in a line: FRG1 expression reporter modulators in myotubes – cell-based, C2C12 myotubes, firefly/Renilla luciferase, luminescence, FRG1 inhibition for FSHD, primary screen (AID 1084). The note with it: FRG1 promoter luciferase, higher = more signal, called active from +8 up or from −8 down.
Assay [9] in a line: small molecules captured by biotinylated probe aFST – biochemical, small-molecule microarray, fluorescence 635/667, stem cell growth factor project, primary screen (AID 1086).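 Note: score merges 667 nm fluorescence with signal-to-noise of each printed compound spot.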 The settings on record: higher = more signal.
Assay [10] in a line: binders of probe aHhip on microarray, primary screen, stem cell growth factor project, biochemical, small-molecule microarray, fluorescence 635/667 (AID 1087).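 Note: score merges spot fluorescence at 667nm with spot signal to noise ratio.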 The note with it: higher = more signal.
The subject of assay [11] is PRMT1 (protein arginine N-methyltransferase 1). Put plainly: small molecules binding arginine methyltransferase PRMT1 – biochemical, small-molecule microarray, 635 nm fluorescence, primary screen (AID 1088).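 Note: binding of Prmt1 protein to compounds spotted on small-molecule microarray slides.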 The note with it: higher = more signal.
Assay [12] is described as follows: growth effects on S. cerevisiae YJM789 – YJM789 clinical isolate, OD600, 24 h, basal, primary screen (AID 1089).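 Note: growth of clinical yeast isolate S. cerevisiae YJM 789 seeded 1000 cells per well; test concentration not given here.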 The settings on record: higher = more signal, called active from +8 up or from −8 down.
Assay [13] in a line: S. pombe growth modifiers, basal conditions – strain 972, OD600, 24 h, no modulator, primary screen (AID 1090).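 Note: basal condition with compound alone and no growth modifier present; test concentration not given here.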 The note with it: S. pombe 972 growth, higher = more signal, called active from +8 up or from −8 down.
Assay [14] is described as follows: budding yeast growth modifiers under rapamycin – strain BY4716, OD600, 96 h, primary screen (AID 1091). Note: test concentration not given here. The note with it: S. cerevisiae BY4716 + rapamycin, higher = more signal, called active from +8 up or from −8 down.
Assay [15] deals with Torsin-1A-interacting protein 2 (Homo sapiens) (UniProt Q8NFQ8). Put plainly: small molecules binding lysate-expressed LULL1 – cell lysate, human LULL1 lysate, 635/667 nm fluorescence, primary screen (AID 1092).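 Note: probe is lysate of COS7 cells overexpressing human LULL1; score merges per-feature 667 nm fluorescence with signal-to-noise.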 The note with it: small-molecule microarray, hLULL1 lysate binding, 635 nm fluorescence; higher = more signal.
Assay [16] in a line: optical density change of DRC41 E. coli – strain DRC41, OD650, 24 h, E. coli filamentation project, primary screen (AID 1093).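 Note: MC1000 strain lacking acrAB efflux and sulA so SOS filamentation is blocked; test concentration not given here.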 The note with it: E. coli DRC41 growth, higher = more signal, called active from +8 up or from −8 down.
Assay [17] is described as follows: probe aLefty2 binding to arrayed compounds – biochemical, biotinylated probe, 635/667 nm fluorescence, primary screen (AID 1094).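 Note: score merges spot fluorescence near 667 nm with spot signal-to-noise ratio.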 The settings on record: small-molecule microarray, higher = more signal.
Assay [18] concerns Noggin (protein binding on small-molecule microarray). Put plainly: small molecules binding Noggin protein – biochemical, 635/667 nm fluorescence, primary screen (AID 1095).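 Note: score merges 667 nm feature fluorescence with signal to noise over triplicate slides.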 The settings on record: 635 nm fluorescence, higher = more signal.
Assay [19] addresses Neurogenic locus notch homolog protein 3 (Homo sapiens) (UniProt Q9UM47). The experiment in a line: small molecules binding NOTCH3 protein – biochemical, 635/667 nm fluorescence, primary screen (AID 1096). The settings on record: small-molecule microarray, 635 nm fluorescence, higher = more signal.
Assay [20] is described as follows: probe aEGFR binding to arrayed compounds – biochemical, biotinylated probe, 635/667 nm fluorescence, primary screen (AID 1097).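 Note: probe is a biotinylated anti-EGFR antibody binding compounds printed on slides; score combines fluorescence near 667 nm and signal to noise of each spot.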 The settings on record: small-molecule microarray, higher = more signal.

Composite z-score and z-score data for five compounds are collected here from PubChem BioAssay.

Activity calls are given as the source filed them.

Chain of Neurogenic locus notch homolog protein 2 (Homo sapiens) (Q04721 whole entry, looked up, canonical isoform): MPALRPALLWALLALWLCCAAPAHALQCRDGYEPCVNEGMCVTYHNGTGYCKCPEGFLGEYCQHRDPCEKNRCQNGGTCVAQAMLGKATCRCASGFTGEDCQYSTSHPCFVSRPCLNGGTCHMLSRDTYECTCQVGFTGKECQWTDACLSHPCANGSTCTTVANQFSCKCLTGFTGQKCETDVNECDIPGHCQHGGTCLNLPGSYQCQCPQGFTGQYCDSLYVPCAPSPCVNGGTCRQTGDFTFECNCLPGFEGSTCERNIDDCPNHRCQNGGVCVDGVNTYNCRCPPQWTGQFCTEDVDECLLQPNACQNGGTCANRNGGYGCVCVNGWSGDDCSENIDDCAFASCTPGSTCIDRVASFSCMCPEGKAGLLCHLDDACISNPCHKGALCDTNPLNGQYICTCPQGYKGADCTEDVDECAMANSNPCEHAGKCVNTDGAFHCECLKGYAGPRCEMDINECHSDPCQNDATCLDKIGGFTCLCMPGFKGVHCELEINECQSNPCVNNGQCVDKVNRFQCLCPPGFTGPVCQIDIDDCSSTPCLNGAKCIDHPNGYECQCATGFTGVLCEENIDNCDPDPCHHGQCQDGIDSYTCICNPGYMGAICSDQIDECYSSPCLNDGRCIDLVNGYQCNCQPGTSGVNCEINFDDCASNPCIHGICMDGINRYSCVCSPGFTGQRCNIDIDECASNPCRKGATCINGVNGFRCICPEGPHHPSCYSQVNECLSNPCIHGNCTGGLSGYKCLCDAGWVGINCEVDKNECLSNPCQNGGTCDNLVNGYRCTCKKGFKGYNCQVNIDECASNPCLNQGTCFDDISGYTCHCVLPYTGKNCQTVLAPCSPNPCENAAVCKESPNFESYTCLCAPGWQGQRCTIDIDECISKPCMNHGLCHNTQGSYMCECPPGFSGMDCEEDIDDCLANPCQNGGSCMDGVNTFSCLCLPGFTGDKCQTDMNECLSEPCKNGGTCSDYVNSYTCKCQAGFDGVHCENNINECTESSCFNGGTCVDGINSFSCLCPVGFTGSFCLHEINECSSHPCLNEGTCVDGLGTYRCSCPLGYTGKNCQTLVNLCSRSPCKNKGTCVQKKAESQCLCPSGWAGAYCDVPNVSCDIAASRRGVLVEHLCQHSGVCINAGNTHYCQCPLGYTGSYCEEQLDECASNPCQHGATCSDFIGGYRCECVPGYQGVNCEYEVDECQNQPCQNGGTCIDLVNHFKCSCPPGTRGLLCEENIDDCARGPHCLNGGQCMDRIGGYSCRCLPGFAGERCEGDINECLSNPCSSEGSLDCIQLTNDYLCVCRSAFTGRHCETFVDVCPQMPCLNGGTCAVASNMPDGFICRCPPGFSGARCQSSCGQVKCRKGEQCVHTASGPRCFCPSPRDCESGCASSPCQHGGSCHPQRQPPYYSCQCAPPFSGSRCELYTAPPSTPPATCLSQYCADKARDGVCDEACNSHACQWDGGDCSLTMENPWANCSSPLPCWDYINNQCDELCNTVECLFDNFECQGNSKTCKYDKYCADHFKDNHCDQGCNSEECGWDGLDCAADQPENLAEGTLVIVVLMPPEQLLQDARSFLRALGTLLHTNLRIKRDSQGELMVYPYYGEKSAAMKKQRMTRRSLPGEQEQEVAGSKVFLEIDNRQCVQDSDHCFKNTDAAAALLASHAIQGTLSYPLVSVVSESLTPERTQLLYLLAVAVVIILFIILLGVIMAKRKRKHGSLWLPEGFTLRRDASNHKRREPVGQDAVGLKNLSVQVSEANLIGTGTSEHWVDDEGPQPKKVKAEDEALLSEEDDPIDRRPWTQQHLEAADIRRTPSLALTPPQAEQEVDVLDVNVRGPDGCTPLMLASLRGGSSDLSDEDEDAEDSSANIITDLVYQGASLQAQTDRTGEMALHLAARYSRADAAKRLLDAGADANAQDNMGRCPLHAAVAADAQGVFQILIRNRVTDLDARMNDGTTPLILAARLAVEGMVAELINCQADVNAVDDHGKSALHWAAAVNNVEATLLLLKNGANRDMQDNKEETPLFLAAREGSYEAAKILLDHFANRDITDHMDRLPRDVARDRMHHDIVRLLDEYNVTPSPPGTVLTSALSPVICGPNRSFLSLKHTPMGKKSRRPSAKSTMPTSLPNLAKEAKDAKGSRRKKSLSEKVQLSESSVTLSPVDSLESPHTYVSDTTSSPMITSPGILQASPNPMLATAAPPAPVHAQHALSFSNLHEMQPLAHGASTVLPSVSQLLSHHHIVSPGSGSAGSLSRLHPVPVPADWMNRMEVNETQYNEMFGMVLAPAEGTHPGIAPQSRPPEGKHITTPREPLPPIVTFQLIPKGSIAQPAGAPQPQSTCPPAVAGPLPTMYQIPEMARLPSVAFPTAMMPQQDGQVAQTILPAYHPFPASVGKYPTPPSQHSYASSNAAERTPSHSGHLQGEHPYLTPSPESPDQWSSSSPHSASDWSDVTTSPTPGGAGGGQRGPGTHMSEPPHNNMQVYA
Chain of Neurogenic locus notch homolog protein 3 (Homo sapiens) (Q9UM47 whole entry, looked up): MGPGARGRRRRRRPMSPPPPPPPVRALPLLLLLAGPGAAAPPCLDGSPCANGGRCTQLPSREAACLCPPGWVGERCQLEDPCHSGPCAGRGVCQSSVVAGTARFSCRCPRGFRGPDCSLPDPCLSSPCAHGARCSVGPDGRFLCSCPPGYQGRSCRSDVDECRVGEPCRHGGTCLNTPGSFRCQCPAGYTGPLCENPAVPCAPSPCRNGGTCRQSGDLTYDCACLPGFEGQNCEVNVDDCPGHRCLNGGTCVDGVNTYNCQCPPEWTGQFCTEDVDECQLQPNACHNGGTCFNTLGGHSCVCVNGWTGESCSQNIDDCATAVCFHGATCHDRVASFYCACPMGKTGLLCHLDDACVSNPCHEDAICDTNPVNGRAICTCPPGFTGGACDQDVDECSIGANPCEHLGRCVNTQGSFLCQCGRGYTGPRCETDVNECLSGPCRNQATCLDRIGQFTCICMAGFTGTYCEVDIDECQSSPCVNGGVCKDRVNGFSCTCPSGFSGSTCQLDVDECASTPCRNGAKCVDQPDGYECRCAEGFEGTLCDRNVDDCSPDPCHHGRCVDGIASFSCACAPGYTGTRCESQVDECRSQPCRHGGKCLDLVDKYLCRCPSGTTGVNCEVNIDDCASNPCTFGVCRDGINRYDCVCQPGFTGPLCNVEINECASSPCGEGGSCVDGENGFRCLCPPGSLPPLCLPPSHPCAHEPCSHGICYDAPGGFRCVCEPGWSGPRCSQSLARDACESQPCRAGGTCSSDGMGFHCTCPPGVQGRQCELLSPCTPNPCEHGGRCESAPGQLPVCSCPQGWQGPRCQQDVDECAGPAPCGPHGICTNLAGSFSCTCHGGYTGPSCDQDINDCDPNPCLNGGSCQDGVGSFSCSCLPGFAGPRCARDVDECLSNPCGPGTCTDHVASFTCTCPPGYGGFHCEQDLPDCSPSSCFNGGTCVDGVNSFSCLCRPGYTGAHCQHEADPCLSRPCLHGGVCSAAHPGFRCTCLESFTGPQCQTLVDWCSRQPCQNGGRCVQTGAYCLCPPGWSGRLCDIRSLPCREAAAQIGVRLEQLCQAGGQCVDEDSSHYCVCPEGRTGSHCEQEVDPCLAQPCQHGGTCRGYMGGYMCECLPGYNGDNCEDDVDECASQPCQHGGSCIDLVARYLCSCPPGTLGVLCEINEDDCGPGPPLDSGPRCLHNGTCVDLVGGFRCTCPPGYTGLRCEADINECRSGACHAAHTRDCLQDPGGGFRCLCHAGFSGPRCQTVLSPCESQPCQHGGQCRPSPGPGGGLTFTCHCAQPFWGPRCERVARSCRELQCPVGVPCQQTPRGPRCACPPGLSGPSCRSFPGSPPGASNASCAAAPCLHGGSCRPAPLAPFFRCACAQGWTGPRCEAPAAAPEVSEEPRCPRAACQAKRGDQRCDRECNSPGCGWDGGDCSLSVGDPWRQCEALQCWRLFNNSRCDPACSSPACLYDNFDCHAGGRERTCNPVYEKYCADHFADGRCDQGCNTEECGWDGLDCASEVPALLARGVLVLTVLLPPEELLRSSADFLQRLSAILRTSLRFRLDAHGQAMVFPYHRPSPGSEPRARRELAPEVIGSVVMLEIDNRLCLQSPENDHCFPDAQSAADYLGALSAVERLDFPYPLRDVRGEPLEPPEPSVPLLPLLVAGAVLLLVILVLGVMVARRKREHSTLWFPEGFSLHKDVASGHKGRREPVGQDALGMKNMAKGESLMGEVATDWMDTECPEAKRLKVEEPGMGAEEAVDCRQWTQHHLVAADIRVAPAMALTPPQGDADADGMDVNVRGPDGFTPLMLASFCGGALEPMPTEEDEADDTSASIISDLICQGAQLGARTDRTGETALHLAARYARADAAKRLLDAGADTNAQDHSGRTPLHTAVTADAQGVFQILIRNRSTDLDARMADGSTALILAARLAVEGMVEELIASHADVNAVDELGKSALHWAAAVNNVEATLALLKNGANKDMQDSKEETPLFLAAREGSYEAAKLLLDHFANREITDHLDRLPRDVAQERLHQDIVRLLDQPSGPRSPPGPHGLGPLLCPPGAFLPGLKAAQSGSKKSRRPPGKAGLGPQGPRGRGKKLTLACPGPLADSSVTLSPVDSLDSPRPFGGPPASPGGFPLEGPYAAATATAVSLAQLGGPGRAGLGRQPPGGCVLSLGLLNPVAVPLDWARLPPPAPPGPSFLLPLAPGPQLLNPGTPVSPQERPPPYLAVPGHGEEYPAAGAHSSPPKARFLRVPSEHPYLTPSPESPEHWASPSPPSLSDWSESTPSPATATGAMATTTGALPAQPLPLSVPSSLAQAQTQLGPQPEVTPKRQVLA

As for `CCOC(=O)C[C@H]1[C@H](OC(=O)c2ccc(-c3ccccc3)cc2)[C@@H](NC(=O)c2ccc3ccccc3c2)c2cc(OCCCO)ccc2N1C(=O)Cc1ccc(OC)cc1`, the composite z-score in assay [1] is -0.325; in assay [2], 0.228; in assay [3] it was 0.0325; in assay [4], 0.0493; in assay [5] it was 0.425; in assay [6], 0.15. For the same compound, the composite z-score in assay [7] was -0.733; in assay [9] it was 0.628; in assay [10], -0.134; in assay [11] it was 0.265; in assay [15], 0.948; in assay [17] it was -0.124. The composite z-score is -0.205 in [18], -0.209 in [19] and -0.128 in [20]. The z-score in assay [8] was 1.21 (inactive); in assay [12] it was -1.32 (inactive); in [13] it was 0.636 (inactive); in assay [14], -0.115 (inactive); in assay [16], 0.0672 (inactive).
As to `CCOC(=O)C[C@H]1[C@H](OC(=O)c2ccc(-c3ccccc3)cc2)[C@@H](NC(=O)Cc2ccc(OC)cc2)c2cc(OCCCO)ccc2N1C(=O)c1ccc2ccccc2n1`, the composite z-score in assay [1] was -0.389; in assay [2] it was -0.188; in [3] it was 0.0176; in assay [4], 0.178; in [5], 0.76; in [6] it was 0.33. The composite z-score in assay [7] was 0.0896; in assay [9], 0.484; in [10], -0.0645; in assay [11], 0.532; in [15] it was 1.73; in [17], -0.0561. In addition, the composite z-score in assay [18] was determined as 0.587; in assay [19], 0.317; in [20], 0.223. For the same compound, the z-score in [8] was 0.817 (inactive); in assay [12] it was -0.914 (inactive); in [13], 0.56 (inactive); in assay [14], 0.0126 (inactive); in assay [16], -0.733 (inactive).
In the case of `CCOC(=O)C1=C[C@@H](CC)N(S(=O)(=O)c2ccc(C)cc2)[C@H]1c1ccccc1`, the composite z-score in assay [1] was 0.119; in [2] it was -0.872; in assay [3] it was 0.0603; in [4] it was 0.572; in assay [5], 1.61; in assay [6], 1.1. For the same compound, the composite z-score in assay [7] was found to be 0.919; in assay [9] it was 0.962; in assay [10] it was 0.0373; in assay [11] it was 1.18; in assay [15] it was 2.71; in assay [17] it was 0.097. Moreover, the values for the composite z-score in assay [18], in assay [19] and in assay [20] were 0.13, 1.1 and 0.0356, respectively. Further, the z-score in assay [8] is -1.74 (inactive); in assay [12], -0.595 (inactive); in [13], 0.849 (inactive); in assay [14], 0.567 (inactive); in assay [16], -0.556 (inactive).
For the compound `COC(=O)[C@@]1(Cc2ccc(F)cc2)[C@H]2c3cc(C(=O)N(C)C)n(CCc4ccccn4)c3C[C@H]2CN1C(=O)c1ccccc1`, the composite z-score in [1] was 0.681; in assay [2] it was 0.466; in assay [3], 0.723; in [4] it was 0.759; in assay [5], 1.52; in assay [6] it was 0.183. The composite z-score is 1.09 in assay [7]; 2.35 in [9]; 0.178 in assay [10]; 1.16 in assay [11]; 3.94 in assay [15]; -0.0278 in [17]. Moreover, the composite z-score was found to be 0.259 in assay [18], 0.861 in [19] and 0.709 in assay [20]. For the same compound, the z-score was 1.98 (inactive) in assay [8]; 2.9 (inactive) in assay [12]; 0.423 (inactive) in assay [13]; -0.616 (inactive) in [14]; 0.196 (inactive) in assay [16].
On to `C=C[C@@H](COC(C)=O)N(Cc1ccccc1[N+](=O)[O-])S(=O)(=O)c1ccc(Br)cc1`, for which the composite z-score in [1] came out at 0.0537; in assay [2] it was 0.98; in [3], 0.033; in [4], 0.372; in assay [5], 1.01; in assay [6], 0.939. Besides, the composite z-score was 0.974 in assay [7]; 0.399 in assay [9]; 0.0524 in assay [10]; 0.61 in [11]; 1.43 in [15]; -0.297 in assay [17]. Moreover, the composite z-score is 1.1 in assay [18], 0.945 in [19] and 0.212 in assay [20]. The z-score in assay [8] is -3.14 (inactive); in [12], -3.84 (inactive); in assay [13], -2.76 (inactive); in assay [14], -0.748 (inactive); in assay [16] it was 1.91 (inactive).
